“And” between values parts separate entries of the source, which are not always exact repeats. Identical values can stand only once. Inconclusive results are not listed. Some structures have more than one record in an assay (separate samples or runs), and their calls can disagree. The source made the active and inactive calls. Unless noted, calls follow the shape of the dose curve; as a rule, active = well fitted curve in the direction sought with a large enough effect in the repeat runs; inconclusive = weak or mixed curves; inactive = no such curve, though single readings can be large; an effect the other way counts as inactive or inconclusive.
Tests used:
[1] = qHTS assay to test for compound auto fluorescence at 535 nm (green) in HEK293 cells (AID 720680); settings: green autofluorescence 485/535 nm; series mostly up to 91.3 µM
[2] = qHTS assay to test for compound auto fluorescence at 460 nm (blue) in HEK293 cell free culture (AID 720681); settings: cell-free medium, autofluorescence 405/460 nm (blue); series mostly up to 91.3 µM
Procedure, shortened: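 Test compounds were pinned into cell-free culture medium (DMEM with 10% FBS) and fluorescence was read directly at Ex/Em 405/460 nm. Signals were expressed as fluorescence equivalents of triamterene, with DMSO vehicle as control.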

[3] = qHTS assay to test for compound auto fluorescence at 535 nm (green) in HEK293 cell free culture (AID 720682); settings: cell-free medium, green autofluorescence 485/535 nm, stronger effect = higher value; series mostly up to 91.3 µM
Procedure, shortened: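 Intrinsic compound fluorescence is measured in culture medium containing 10% FBS, with excitation at 485 nm and detection at 535 nm, referenced to fluorescein.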

[4] = qHTS assay to test for compound auto fluorescence at 590 nm (red) in HEK293 cell free culture (AID 720683); settings: cell-free medium autofluorescence, Ex540/Em590 red; series mostly up to 91.3 µM
Procedure, shortened: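 Tox21 10K library compounds were pinned into cell-free DMEM with 10% FBS and fluorescence was read at excitation 540 nm. Activity is expressed as Rose Bengal sodium equivalency.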

[5] = qHTS assay to test for compound auto fluorescence at 590 nm (red) in HepG2 cell free culture (AID 720684); settings: cell-free medium autofluorescence, red 540/590 nm; series mostly up to 91.3 µM
Procedure, shortened: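 Measured in medium alone (MEM containing 10% FBS) following pintool addition of compound; emission at 590 nm with 540 nm excitation, referenced to Rose Bengal sodium.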

[6] = qHTS assay to test for compound auto fluorescence at 460 nm (blue) in HepG2 cell free culture (AID 720685); settings: Cell-free culture medium, blue autofluorescence 405/460 nm; series mostly up to 91.3 µM
Procedure, shortened: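 Compound (23 nL) or DMSO pinned into cell-free MEM with 10% FBS; blue fluorescence read at 405/460 nm excitation/emission, expressed as auto-fluorescence equivalency to triamterene.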

[7] = qHTS assay to test for compound auto fluorescence at 535 nm (green) in HepG2 cell free culture (AID 720686); settings: Cell-free medium, green autofluorescence 485/535 nm; series mostly up to 91.3 µM
[8] = qHTS assay to test for compound auto fluorescence at 460 nm (blue) in HepG2 cells (AID 720687); settings: autofluorescence 405/460 nm, 1 h; series mostly up to 91.3 µM
Procedure, shortened: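 Cells (2,000/well in MEM with 10% FBS) attached overnight at 37 C, then were exposed to compound or DMSO for 1 hr at 37 C, 5% CO2. Fluorescence read at Ex/Em 405/460 nm, expressed as triamterene-equivalent signal.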

[9] = molecular target: Glucocorticoid receptor (Homo sapiens) (UniProt P04150); assay: qHTS assay to identify small molecule agonists of the glucocorticoid receptor (GR) signaling pathway (AID 720691; active = well fitted activation curve with a large enough effect in the signal ratio in the repeat runs, not every such curve was filed as active; the % refers to the signal ratio); settings: GR-bla HeLa, beta-lactamase reporter ratio, 18 h; series mostly up to 62.4 µM
Procedure, shortened: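 GR-bla HeLa cells carrying a GRE-driven beta-lactamase reporter, exposed to compounds for 18 h at 37 C. Reporter activation read as fluorescence after 2 h with LiveBLAzer B/G FRET substrate at room temperature.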

[10] = molecular target: Glucocorticoid receptor (Homo sapiens) (UniProt P04150); assay: qHTS assay to identify small molecule antagonists of the glucocorticoid receptor (GR) signaling pathway (AID 720692; active = well fitted inhibition curve with a large enough effect in the signal ratio in the repeat runs, not every such curve was filed as active; the % refers to the signal ratio); settings: GR-bla HeLa, beta-lactamase FRET ratio, dexamethasone-stimulated, 18 h; series mostly up to 58.5 µM
Procedure, shortened: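 GR-bla HeLa cells carrying a GRE-driven beta-lactamase reporter received compound after 4 h plating, then dexamethasone (5 nM final). After 18 h at 37C, the FRET substrate was loaded for 2 h at room temperature and fluorescence read.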

[11] = qHTS assay to identify small molecule antagonists of the glucocorticoid receptor (GR) signaling pathway - cell viability counter screen (AID 720693); settings: GR-bla HeLa viability, CellTiter-Glo luminescence, 18 h, with 5 nM dexamethasone present; series mostly up to 58.5 µM; also: nearly all actives have a fitted effect of over 55% in size
[12] = qHTS assay for identifying genotoxic compounds that show differential cytotoxicity against isogenic chicken DT40 cell lines with known DNA damage response pathways - wild type cell line (AID 743012); settings: DT40 wild type chicken cells viability, CellTiter-Glo, 40 h; series mostly up to 68.4 µM; also: nearly all actives have a fitted effect of over 60% in size
Procedure, shortened: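 Wild-type DT40 cells (300/well) exposed to compounds for 40 hours at 37 C/5% CO2. Viability read by CellTiter-Glo luminescence after 30 min at room temperature.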

[13] = qHTS assay for identifying genotoxic compounds that show differential cytotoxicity against isogenic chicken DT40 cell lines with known DNA damage response pathways - Rev3 mutant cell line (AID 743014); settings: chicken DT40 Rev3-/- viability, CellTiter-Glo, 40 h; series mostly up to 68.4 µM; also: nearly all actives have a fitted effect of over 55% in size; also: potency is read from the fitted curve at half-maximal effect
[14] = qHTS assay for identifying genotoxic compounds that show differential cytotoxicity against isogenic chicken DT40 cell lines with known DNA damage response pathways - Rad54/Ku70 mutant cell line (AID 743015); settings: DT40 Rad54/Ku70 mutant viability, CellTiter-Glo, 40 h; series mostly up to 66.8 µM; also: nearly all actives have a fitted effect of over 60% in size; also: potency is read from the fitted curve at half-maximal effect
[15] = qHTS assay to identify small molecule antagonists of the androgen receptor (AR) signaling pathway - cell viability counter screen (AID 743033; also: nearly all actives have a fitted effect of over 45% in size); settings: AR-bla HEK293 viability, CellTiter-Glo luminescence, 16 h; series mostly up to 58.5 µM
[16] = molecular target: Androgen receptor (Homo sapiens) (UniProt P10275); assay: qHTS assay to identify small molecule antagonists of the androgen receptor (AR) signaling pathway (AID 743035; active = well fitted inhibition curve with a large enough effect in the signal ratio in the repeat runs, not every such curve was filed as active; the % refers to the signal ratio); settings: HEK293 AR-UAS-bla, R1881-stimulated, beta-lactamase FRET, 16 h; series mostly up to 58.5 µM
Procedure, shortened: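 HEK293 cells stably carrying UAS-beta-lactamase reporter, 2,000/well, given compounds plus R1881 agonist and incubated 16 h at 37C. LiveBLAzer B/G FRET substrate then added for 2 h at room temperature before fluorescence reading.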

[17] = molecular target: Androgen receptor (Homo sapiens) (UniProt P10275); assay: qHTS assay to identify small molecule agonists of the androgen receptor (AR) signaling pathway (AID 743036; active = well fitted activation curve with a large enough effect in the signal ratio in the repeat runs, with a control signal flat, not every such curve was filed as active; the % refers to the signal ratio); settings: HEK293 AR-UAS-bla GripTite, beta-lactamase FRET ratio, 16 h; series mostly up to 62.4 µM
Procedure, shortened: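 Agonist activity was scored by beta-lactamase reporter fluorescence in stably transfected HEK293 cells exposed to compounds for 16 h at 37C and 5% CO2. Substrate loading took 2 h at room temperature.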

[18] = molecular target: Androgen receptor (Homo sapiens) (UniProt P10275); assay: qHTS assay to identify small molecule agonists of the androgen receptor (AR) signaling pathway using the MDA cell line (AID 743040; also: nearly all actives have a fitted effect of over 20% in size); settings: MDA-kb2 AR-luc cells, MMTV luciferase, 16 h, stronger effect = higher value; series mostly up to 70.3 µM
Procedure, shortened: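 Luminescence from ONE-Glo, read after 30 min at room temperature, reflects MMTV-driven luciferase in MDA-kb2 cells (AR- and GR-responsive). Treatment lasted 16 h at 37C, 0% CO2.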

[19] = qHTS assay to identify small molecule antagonists of the androgen receptor (AR) signaling pathway using the MDA cell line - cell viability counter screen (AID 743041; also: nearly all actives have a fitted effect of over 45% in size); settings: MDA-kb2 viability, CellTiter-Fluor, 16 h, cells co-treated with R1881 androgen agonist; series mostly up to 70.3 µM
Procedure, shortened: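 Viability counter screen run alongside the AR antagonist reporter: cells seeded 5 h before compound, R1881 added, 16 h incubation at 37C without CO2, fluorescent CellTiter-Fluor signal quantified.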

[20] = qHTS assay to identify small molecule antagonists of the thyroid receptor (TR) signaling pathway - cell viability counter screen (AID 743064); settings: GH3.TRE-Luc viability, CellTiter-Fluor, 24 h; series mostly up to 70.3 µM; also: nearly all actives have a fitted effect of over 50% in size
Procedure, shortened: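 Same-well viability check: GH3.TRE-Luc cells stimulated with 1 nM T3 alongside test compound for 23.5 h, followed by CellTiter-Fluor fluorescence.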
% is scaled to controls: 0 for no effect and ±100 for the full control effect.

Sequence of Glucocorticoid receptor (Homo sapiens) (P04150 whole entry, looked up): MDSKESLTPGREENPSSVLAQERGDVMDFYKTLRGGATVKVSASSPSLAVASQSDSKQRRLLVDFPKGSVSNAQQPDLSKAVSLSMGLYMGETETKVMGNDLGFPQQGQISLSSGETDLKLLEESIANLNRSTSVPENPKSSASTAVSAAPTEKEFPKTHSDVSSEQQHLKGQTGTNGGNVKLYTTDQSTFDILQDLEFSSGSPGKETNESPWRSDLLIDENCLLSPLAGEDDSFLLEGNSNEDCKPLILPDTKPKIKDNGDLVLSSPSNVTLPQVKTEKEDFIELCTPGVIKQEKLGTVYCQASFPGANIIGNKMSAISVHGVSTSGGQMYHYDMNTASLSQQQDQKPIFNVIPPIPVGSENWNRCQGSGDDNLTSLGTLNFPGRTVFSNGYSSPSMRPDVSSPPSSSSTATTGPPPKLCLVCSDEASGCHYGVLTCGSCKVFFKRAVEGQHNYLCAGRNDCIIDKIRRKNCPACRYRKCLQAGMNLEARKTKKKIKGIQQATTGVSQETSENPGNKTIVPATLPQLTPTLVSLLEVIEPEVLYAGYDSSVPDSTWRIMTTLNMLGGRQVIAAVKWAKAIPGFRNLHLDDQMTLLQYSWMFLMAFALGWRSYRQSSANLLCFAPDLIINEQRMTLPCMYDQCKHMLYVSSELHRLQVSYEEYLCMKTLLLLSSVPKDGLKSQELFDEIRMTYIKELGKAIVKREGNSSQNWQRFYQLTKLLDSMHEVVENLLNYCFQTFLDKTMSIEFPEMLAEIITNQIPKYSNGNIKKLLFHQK
Sequence of Androgen receptor (Homo sapiens) (P10275 whole entry, looked up): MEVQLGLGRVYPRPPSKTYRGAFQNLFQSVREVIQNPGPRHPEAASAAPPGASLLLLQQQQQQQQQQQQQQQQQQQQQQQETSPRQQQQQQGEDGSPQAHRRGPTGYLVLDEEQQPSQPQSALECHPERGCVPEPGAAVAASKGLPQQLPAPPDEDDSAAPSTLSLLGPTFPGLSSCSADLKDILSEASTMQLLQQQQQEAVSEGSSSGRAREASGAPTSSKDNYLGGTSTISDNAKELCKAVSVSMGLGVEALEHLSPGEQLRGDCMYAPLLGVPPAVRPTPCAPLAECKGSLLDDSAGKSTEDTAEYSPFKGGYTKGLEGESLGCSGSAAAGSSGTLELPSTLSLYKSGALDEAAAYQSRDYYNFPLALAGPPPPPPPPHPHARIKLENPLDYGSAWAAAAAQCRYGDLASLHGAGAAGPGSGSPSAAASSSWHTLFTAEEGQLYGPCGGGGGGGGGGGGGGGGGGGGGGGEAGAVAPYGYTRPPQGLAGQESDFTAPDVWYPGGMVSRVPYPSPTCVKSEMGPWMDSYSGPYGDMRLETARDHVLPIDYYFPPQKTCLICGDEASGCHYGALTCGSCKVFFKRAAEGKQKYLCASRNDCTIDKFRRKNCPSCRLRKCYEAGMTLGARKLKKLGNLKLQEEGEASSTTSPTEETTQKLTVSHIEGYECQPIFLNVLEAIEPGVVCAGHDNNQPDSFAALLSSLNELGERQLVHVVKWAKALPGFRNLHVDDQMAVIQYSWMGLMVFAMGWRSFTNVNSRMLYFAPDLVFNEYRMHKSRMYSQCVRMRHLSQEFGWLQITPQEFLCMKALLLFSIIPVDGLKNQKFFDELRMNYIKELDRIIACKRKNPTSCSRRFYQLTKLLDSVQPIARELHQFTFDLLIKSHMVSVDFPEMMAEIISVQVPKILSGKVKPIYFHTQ

CCOC(=O)CC(SP(=S)(OC)OC)C(=O)OCC (centres undefined)
inactive and 64.8 µM (active): Potency [13]
inactive: outcome [1] | outcome [2] | outcome [3] | outcome [4] | outcome [5] | outcome [6] | outcome [7] | outcome [8] | Potency [9] | Potency [10] | Potency [11] | Potency [12] | Potency [15] | Potency [16] | outcome [17] | outcome [18] | Potency [19] | Potency [20]
inactive and 58.8 µM (active): Potency [14]

CCOP(=S)(OCC)SCCl
inactive: outcome [1] | outcome [2] | outcome [3] | outcome [4] | outcome [5] | outcome [6] | outcome [7] | outcome [8] | Potency [9] | Potency [10] | Potency [11] | Potency [12] | Potency [13] | Potency [14] | Potency [15] | Potency [16] | outcome [17] | outcome [18] | Potency [19] | Potency [20]

CCCCCCC1CCOC1=O (centres undefined)
inactive: outcome [1] | outcome [2] | outcome [3] | outcome [4] | outcome [5] | outcome [6] | outcome [7] | outcome [8] | Potency [9] | Potency [10] | Potency [11] | Potency [12] | Potency [13] | Potency [14] | Potency [15] | Potency [19] | Potency [20]

CCC(=O)c1ccc(Cl)cc1
inactive: outcome [1] | outcome [2] | outcome [3] | outcome [4] | outcome [5] | outcome [6] | outcome [7] | outcome [8] | Potency [9] | Potency [10] | Potency [11] | Potency [12] | Potency [13] | Potency [14] | Potency [15] | Potency [19]

C=C(Cl)CCl
inactive: outcome [1] | outcome [2] | outcome [3] | outcome [4] | outcome [5] | outcome [6] | outcome [7] | outcome [8] | Potency [9] | Potency [10] | Potency [11] | Potency [12] | Potency [13] | Potency [14] | Potency [15] | Potency [19]

ClCC1CO1 (centres undefined)
inactive: outcome [1] | outcome [2] | outcome [3] | outcome [4] | outcome [5] | outcome [6] | outcome [7] | outcome [8] | Potency [9] | Potency [10] | Potency [11] | Potency [12] | Potency [13] | Potency [14] | Potency [15] | Potency [19]

C=CCCC#N
inactive: outcome [1] | outcome [2] | outcome [3] | outcome [4] | outcome [5] | outcome [6] | outcome [7] | outcome [8] | Potency [9] | Potency [10] | Potency [11] | Potency [12] | Potency [13] | Potency [14] | Potency [15] | Potency [20]

COc1ccc(C=O)cc1O
inactive: outcome [1] | outcome [2] | outcome [3] | outcome [4] | outcome [5] | outcome [6] | outcome [7] | outcome [8] | Potency [9] | Potency [10] | Potency [11] | Potency [12] | Potency [13] | Potency [14] | Potency [15] | outcome [18] | Potency [19]

Cc1ccc2cc(C)ccc2c1
inactive: outcome [1] | outcome [2] | outcome [3] | outcome [4] | outcome [5] | outcome [6] | outcome [7] | outcome [8] | Potency [9] | Potency [10] | Potency [11] | Potency [12] | Potency [13] | Potency [14] | Potency [15] | Potency [19]

Clc1cc2c(cc1Cl)Oc1cc(Cl)c(Cl)cc1O2
inactive: fluorescence, % of fluorescein [1] 0.0035% [at 0.37 µM] | fluorescence, % of fluorescent control [2] -0.0164% [at 0.37 µM] | activity change [3] -0.0409% [at 0.37 µM] | fluorescence, % of fluorescent control [4] 0.0291% [at 0.37 µM] | fluorescence, % of Rose Bengal [5] -0.248% [at 0.37 µM] | fluorescence, % of fluorescent control [6] -0.0614% [at 0.37 µM] | fluorescence, % of fluorescein control [7] -0.0284% [at 0.37 µM] | fluorescence, % of fluorescent control [8] -0.0066% [at 0.37 µM] | activation [9] -3.18% [at 0.28 µM] | activity change, negative = inhibition [10] -20.7% [at 0.284 µM] | viability change, negative = cytotoxic [11] -0.875% [at 0.284 µM] | activity change, negative = cytotoxicity [12] 0.129% [at 0.343 µM] | activity, negative = cytotoxicity [13] 4.17% [at 0.343 µM] | activity change, negative = cytotoxicity [14] 7.26% [at 0.345 µM] | activity change, negative = cytotoxicity [15] -3.41% [at 0.284 µM] | activity change, negative = inhibition [16] -2.78% [at 0.284 µM] | activation [17] -3.9% [at 0.28 µM] | activity change [18] 5.01% [at 0.341 µM] | viability change, negative = cytotoxic [19] -3.89% [at 0.341 µM]

COc1ccc(CN2CCNCC2)c(OC)c1OC
inactive: fluorescence, % of fluorescein [1] 0.0001% [at 18.6 µM] | fluorescence, % of fluorescent control [2] -0.0368% [at 18.6 µM] | activity change [3] -0.0737% [at 18.6 µM] | fluorescence, % of fluorescent control [4] -0.395% [at 18.6 µM] | fluorescence, % of Rose Bengal [5] 0.0451% [at 18.6 µM] | fluorescence, % of fluorescent control [6] -0.057% [at 18.6 µM] | fluorescence, % of fluorescein control [7] -0.137% [at 18.6 µM] | fluorescence, % of fluorescent control [8] -0.0322% [at 18.6 µM] | Potency [9] | Potency [10] | Potency [11] | Potency [12] | Potency [13] | Potency [14] | Potency [15] | Potency [19] | Potency [20]

CNC(=O)Oc1ccccc1C(C)C
inactive: outcome [1] | outcome [2] | outcome [3] | outcome [4] | outcome [5] | outcome [6] | outcome [7] | outcome [8] | Potency [9] | Potency [10] | Potency [11] | Potency [12] | Potency [14] | Potency [15] | Potency [16] | outcome [17] | outcome [18] | Potency [19] | Potency [20]

— PubChem BioAssay (Tox21)
